Screens from PubChem BioAssay.
CYP2C19 act = increases human CYP2C19 enzyme activity; P33261; recombinant CYP2C19, luciferin-H EGE luminescence; hits give high values; 0 = fully inhibited enzyme, 1 = untreated enzyme; activation factor at 5 µM; 96,000 tested, under 10 active; AID 1025;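 active = activation factor of at least 2 at 5 µM in the primary screen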;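 note: 0 = wells with 2.5 mM tranylcypromine and 1 = vehicle-only wells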
CYP2C9 act = activators of human CYP2C9; recombinant CYP2C9, luciferin-H conversion, luminescence; hits give high values; factor 1 = untreated enzyme, 0 = blocked; hit rate 1.4% among 96,000; P11712; activation factor at 5 µM;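 active = activation factor of 2 or more for CYP2C9 at a 5 µM dose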;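 note: 0 = sulfaphenazole-blocked wells and 1 = vehicle-only wells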
CYP2C19 inhib = blocks human cytochrome P450 2C19; inhibition, % at 5 µM; hit rate 21% among 96,000; P33261; AID 778; CYP2C19 Supersomes, luciferin-H EGE luminescence, 30 min;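 active = CYP2C19 inhibition above a set limit at 5 µM in the primary screen, cut at about 50% in these data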;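 note: plate controls were negative control wells for no effect and 2.5 mM tranylcypromine positive control for full effect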
CYP2C9 inh = blocks human cytochrome P450 2C9; CYP2C9 Supersomes, luciferin-H conversion, luminescence; inhibition, % at 5 µM; hit rate 20% among 96,000; AID 777;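 active = blocking of liver enzyme CYP2C9 beyond about 50% at 5 µM, limit read from the data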
PLAP activator = activates human placental alkaline phosphatase; activation fold at 20 µM; hit rate 1.2% among 96,000; P05187; purified PLAP enzyme, luminescent substrate read-out; hits give high values; AID 696; in the data active = activation fold above about 2
Target sequence (P05187 whole entry, looked up): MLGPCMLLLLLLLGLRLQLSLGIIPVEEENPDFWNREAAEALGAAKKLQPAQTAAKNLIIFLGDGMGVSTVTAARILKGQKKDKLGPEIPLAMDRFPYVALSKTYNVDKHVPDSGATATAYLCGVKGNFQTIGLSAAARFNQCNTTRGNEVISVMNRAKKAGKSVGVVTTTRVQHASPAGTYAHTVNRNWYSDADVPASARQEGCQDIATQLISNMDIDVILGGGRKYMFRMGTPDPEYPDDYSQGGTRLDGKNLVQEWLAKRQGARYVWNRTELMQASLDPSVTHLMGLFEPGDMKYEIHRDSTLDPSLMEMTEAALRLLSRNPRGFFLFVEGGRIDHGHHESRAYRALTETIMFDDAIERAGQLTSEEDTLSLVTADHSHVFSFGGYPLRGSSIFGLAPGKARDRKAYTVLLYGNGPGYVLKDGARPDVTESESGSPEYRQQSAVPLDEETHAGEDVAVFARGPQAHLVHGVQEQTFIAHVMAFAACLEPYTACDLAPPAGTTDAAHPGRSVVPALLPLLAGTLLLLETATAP
An asterisk follows results filed as active. Sampled rows, rich in hits. Any-hit rate of the full collection: about 31%.

Screening Cc1noc(C)c1C(=O)Nc1sc(C)c(C)c1C#N returned CYP2C19 act 0.9, CYP2C9 act 0.4, CYP2C19 inhib 9.5, CYP2C9 inh 62.0* and PLAP activator 0.9.
For O=C1N[C@@H](Cc2ccccc2)C(=O)N1CCN1CCOCC1 the results were CYP2C19 act 1, CYP2C9 act 1.3, CYP2C19 inhib 4.5, CYP2C9 inh -26.3 and PLAP activator 0.8.
Cn1c(=O)c2nnn(/N=C(\c3ccccc3)C3CC3)c2n(C)c1=O was read as CYP2C19 act 0.7, CYP2C9 act 0.9, CYP2C19 inhib 28.8, CYP2C9 inh 9.5 and PLAP activator 1.
Screening Cc1cc(NC(=O)COC(=O)C2COc3ccccc3O2)no1 (stereo not drawn) returned CYP2C19 act 0.9, CYP2C9 act 0.9, CYP2C19 inhib 7.1, CYP2C9 inh 12.3 and PLAP activator 1.1.
Screening O=C1C2C3C=CC(C3)C2C(=O)N1c1ccc(Cc2ccncc2)cc1 (stereo not drawn) returned CYP2C19 act 0.3, CYP2C9 act 0.2, CYP2C19 inhib 70.8*, CYP2C9 inh 80.0* and PLAP activator 0.9.
COc1ccc(C(C(=O)NC(C)(C)C)N(Cc2ccco2)C(=O)CCC(=O)Nc2cc(C)on2)cc1 (stereo not drawn) was read as CYP2C19 act 0.6, CYP2C9 act 0.3, CYP2C19 inhib 38.4, CYP2C9 inh 69.4* and PLAP activator 1.
Screening O=C(Cc1cccs1)Nn1c(Cc2cccs2)nc2ccccc2c1=O returned CYP2C19 act 0.5, CYP2C9 act 0.3, CYP2C19 inhib 47.4, CYP2C9 inh 71.8* and PLAP activator 1.
For COc1cc(NC(=O)c2ccc(CNc3c(N4CCOCC4)c(=O)c3=O)cc2)cc(OC)c1 the results were CYP2C19 act 0.9, CYP2C9 act 0.6, CYP2C19 inhib 8.9, CYP2C9 inh 35.5 and PLAP activator 1.
Screening CCOc1ccc(N(CC(=O)NCc2ccccc2)S(C)(=O)=O)cc1 returned CYP2C19 act 0.5, CYP2C9 act 0.6, CYP2C19 inhib 50.3*, CYP2C9 inh 40.3 and PLAP activator 1.
O=C(C1Cc2ccccc2CN1S(=O)(=O)c1cccs1)N1CCCCC1 (stereo not drawn) was read as CYP2C19 act 0.7, CYP2C9 act 0.9, CYP2C19 inhib 25.9, CYP2C9 inh 8.5 and PLAP activator 1.1.
`COc1ccc(C(=O)NC2CC3CCCC(C2)N3CC(C)C)cc1OC` (stereo not drawn) gave CYP2C19 act 1.1, CYP2C9 act 1.1, CYP2C19 inhib -14.4, CYP2C9 inh -5.6 and PLAP activator 1.1.
COc1ccc(-c2cc3ccccc3oc2=O)cc1NC(=O)c1cccnc1 was read as CYP2C19 act 0.8, CYP2C9 act 0.7, CYP2C19 inhib 17.2, CYP2C9 inh 27.3 and PLAP activator 1.
`CNC(=O)/C=C1\NC(C)(C)Cc2c1ccc1ccccc21` gave CYP2C19 act 0.3, CYP2C9 act 0.9, CYP2C19 inhib 66.6*, CYP2C9 inh 12.3 and PLAP activator 1.5.
For CC(C)CCNC(=O)C(c1cccs1)N(CC1CCCO1)C(=O)Cn1nnc2ccccc21 (stereo not drawn) the results were CYP2C19 act 1, CYP2C9 act 0.9, CYP2C19 inhib 1.7, CYP2C9 inh 12.8 and PLAP activator 0.9.
COC(=O)CC1=C(C(=O)OC)C(c2cccs2)C(C#N)=C(N)O1 (stereo not drawn) was read as CYP2C19 act 0.6, CYP2C9 act 0.9, CYP2C19 inhib 41.3, CYP2C9 inh 13.2 and PLAP activator 0.8.
Screening COc1cccc(NS(=O)(=O)c2ccc3c(c2)CCCN3C(C)=O)c1 returned CYP2C19 act 0, CYP2C9 act 0.4, CYP2C19 inhib 95.6*, CYP2C9 inh 56.2* and PLAP activator 1.2.
COc1ccccc1Nc1nnc(SCC(=O)N2CCCC2=O)s1 was read as CYP2C19 act 0.4, CYP2C9 act 2.7*, CYP2C19 inhib 56.8*, CYP2C9 inh -167.2 and PLAP activator 1.3.
Screening Cc1nc(NC(=O)c2ccccc2)sc1-c1csc(Nc2ccc(F)cc2)n1 returned CYP2C19 act 0.2, CYP2C9 act 1.9, CYP2C19 inhib 77.6*, CYP2C9 inh -86.9 and PLAP activator 1.
`CC(=O)Nc1cccc(C(=O)OCc2ccc(C(=O)Oc3ccc(Cl)cc3)cc2)c1` gave CYP2C19 act 0.9, CYP2C9 act 0.9, CYP2C19 inhib 7.4, CYP2C9 inh 5.9 and PLAP activator 1.1.
Screening COc1ccc2nc(SCC(N)=O)[nH]c2c1 returned CYP2C19 act 1.1, CYP2C9 act 1.2, CYP2C19 inhib -12.7, CYP2C9 inh -16.1 and PLAP activator 1.1.
